These results are taken from ChEMBL document CHEMBL3988442, “University of Dundee, Small-Polar-MMV Screening Library” (2021).

Each structure is given as a SMILES string. For some of these results: Results with a measured potency or affinity are listed apart.

Common to all, as to parameters: scale not given: direction of the effect not stated beside the values
Experiment [1] has as its target Protein translocase subunit SecA (Escherichia coli (strain K12)) (UniProt P10408). The experiment in a line: Assay to Identify E. coli SecA ATPase Inhibitors. The format is functional. The conditions noted are these: 30 µM.
Experiment [2] has as its target T1, Ubiquitin-activating enzyme e1, putative (Leishmania donovani (strain BPK282A1)) (UniProt E9BSI1).
T1 sequence (whole entry): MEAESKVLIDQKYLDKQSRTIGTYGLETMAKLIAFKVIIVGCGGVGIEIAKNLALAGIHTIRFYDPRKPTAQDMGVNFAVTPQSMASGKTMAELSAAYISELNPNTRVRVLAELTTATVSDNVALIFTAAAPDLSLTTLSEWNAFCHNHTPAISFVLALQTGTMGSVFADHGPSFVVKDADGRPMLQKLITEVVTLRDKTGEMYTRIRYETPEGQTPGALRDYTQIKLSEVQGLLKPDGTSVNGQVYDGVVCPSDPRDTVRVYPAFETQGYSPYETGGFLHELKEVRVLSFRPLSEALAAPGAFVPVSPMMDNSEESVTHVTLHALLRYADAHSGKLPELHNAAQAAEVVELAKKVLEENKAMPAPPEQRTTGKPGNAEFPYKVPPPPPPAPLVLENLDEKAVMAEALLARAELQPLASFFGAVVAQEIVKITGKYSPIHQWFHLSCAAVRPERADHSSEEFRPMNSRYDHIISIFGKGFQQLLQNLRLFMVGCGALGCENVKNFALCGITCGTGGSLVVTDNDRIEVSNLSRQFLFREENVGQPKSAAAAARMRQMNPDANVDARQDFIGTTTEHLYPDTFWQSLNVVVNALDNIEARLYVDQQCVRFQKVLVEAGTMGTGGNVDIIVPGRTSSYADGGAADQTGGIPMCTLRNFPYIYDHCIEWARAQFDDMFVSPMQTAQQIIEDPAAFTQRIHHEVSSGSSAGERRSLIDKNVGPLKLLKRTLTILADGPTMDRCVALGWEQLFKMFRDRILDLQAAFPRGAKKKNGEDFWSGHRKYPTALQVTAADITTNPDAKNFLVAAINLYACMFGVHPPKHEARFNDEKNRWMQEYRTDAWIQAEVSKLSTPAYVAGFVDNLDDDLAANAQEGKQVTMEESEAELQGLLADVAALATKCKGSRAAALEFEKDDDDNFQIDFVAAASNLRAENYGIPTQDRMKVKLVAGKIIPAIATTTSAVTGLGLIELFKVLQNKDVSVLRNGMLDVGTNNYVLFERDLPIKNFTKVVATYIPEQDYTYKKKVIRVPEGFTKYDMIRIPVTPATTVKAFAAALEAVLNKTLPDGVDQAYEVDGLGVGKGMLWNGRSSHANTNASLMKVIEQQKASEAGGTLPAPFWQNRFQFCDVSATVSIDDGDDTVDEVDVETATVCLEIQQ
The experiment in a line: Leishmania donovani Ubiquitin Activating Enzyme (LdE1). The conditions noted are these: 30 µM. The format is functional.

The target of experiment [3] is AMP-activated protein kinase, AMPK (Homo sapiens) (UniProt P54646+O43741+P54619+Q9UGJ0+Q9Y478+Q13131+Q9UGI9). The experiment in a line: AMP-dependent Kinase enzyme assay. An in vitro enzyme assay that detects ADP turnover that is directly proportional to AMPK activity. This uses naive AMPK that is activated during the assay with MK-8722. The format is functional. The conditions noted are these: 30 µM.

Experiment [4] addresses Sialic acid-binding Ig-like lectin 9 (Homo sapiens) (UniProt Q9Y336). The experiment in a line: Hs-Siglec9 ALPHAscreen SOP 20170721. The conditions noted are these: 10 µM. In general terms: In Alpha technology, singlet oxygen from a donor bead excites a nearby acceptor bead.
The next experiment deals with Trypanosoma cruzi. Briefly: Trypanosoma cruzi phosphomannomutase and mannose-1-phosphate guanylyltransferase assay. The format is functional. The conditions noted are these: 10 µM.
Experiment [5] concerns the target T2, Arginase-2, mitochondrial (Homo sapiens) (UniProt P78540).
T2 sequence (whole entry): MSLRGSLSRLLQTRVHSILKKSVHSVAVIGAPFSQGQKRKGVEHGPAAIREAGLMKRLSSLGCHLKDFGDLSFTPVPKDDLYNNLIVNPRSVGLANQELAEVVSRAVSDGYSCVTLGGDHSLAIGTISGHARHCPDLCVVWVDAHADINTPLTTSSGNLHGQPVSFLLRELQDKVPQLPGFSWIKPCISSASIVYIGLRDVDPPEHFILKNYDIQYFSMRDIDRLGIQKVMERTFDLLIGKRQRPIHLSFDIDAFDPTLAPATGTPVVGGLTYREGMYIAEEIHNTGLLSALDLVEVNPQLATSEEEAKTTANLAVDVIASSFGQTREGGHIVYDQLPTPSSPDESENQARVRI
Briefly: in vitro enzyme assay to detect the production of urea directly proportional to the activity of Arginase II. Note: in the data most compounds retested in dose-response had high values. The format is functional. The conditions noted are these: 33.3 µM.

The target of experiment [6] is T3, Proteasome subunit beta (Trypanosoma cruzi) (UniProt O96673).
T3 sequence (whole entry): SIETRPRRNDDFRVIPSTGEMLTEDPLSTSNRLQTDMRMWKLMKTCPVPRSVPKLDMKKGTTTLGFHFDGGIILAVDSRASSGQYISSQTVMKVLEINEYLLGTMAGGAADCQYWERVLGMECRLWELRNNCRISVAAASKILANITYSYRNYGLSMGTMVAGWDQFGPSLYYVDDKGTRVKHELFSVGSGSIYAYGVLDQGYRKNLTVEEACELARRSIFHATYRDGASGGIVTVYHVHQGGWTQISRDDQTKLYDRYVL
Briefly: Trypanosoma cruzi proteasome chymotrypsin-like activity (TcProtChymo) assay. Note: in the data most compounds retested in dose-response had high values. The format is functional. The conditions noted are these: 9.37 µM.

The next experiment is filed under the species Homo sapiens. Briefly: To identify inhibition of the IFN signalling (Jak-Stat) pathway via expression of an eGFP reporter gene under the control of an IFN-stimulated response element (ISRE) containing MxA promoter. The format is functional. The conditions noted are these: 30 µM. A general note: A reporter such as luciferase makes a cellular process visible.

Experiment [7] has as its target T4, Tyrosyl-tRNA synthetase, putative (Trypanosoma cruzi (strain CL Brener)) (UniProt Q4DSP6).
T4 sequence (whole entry): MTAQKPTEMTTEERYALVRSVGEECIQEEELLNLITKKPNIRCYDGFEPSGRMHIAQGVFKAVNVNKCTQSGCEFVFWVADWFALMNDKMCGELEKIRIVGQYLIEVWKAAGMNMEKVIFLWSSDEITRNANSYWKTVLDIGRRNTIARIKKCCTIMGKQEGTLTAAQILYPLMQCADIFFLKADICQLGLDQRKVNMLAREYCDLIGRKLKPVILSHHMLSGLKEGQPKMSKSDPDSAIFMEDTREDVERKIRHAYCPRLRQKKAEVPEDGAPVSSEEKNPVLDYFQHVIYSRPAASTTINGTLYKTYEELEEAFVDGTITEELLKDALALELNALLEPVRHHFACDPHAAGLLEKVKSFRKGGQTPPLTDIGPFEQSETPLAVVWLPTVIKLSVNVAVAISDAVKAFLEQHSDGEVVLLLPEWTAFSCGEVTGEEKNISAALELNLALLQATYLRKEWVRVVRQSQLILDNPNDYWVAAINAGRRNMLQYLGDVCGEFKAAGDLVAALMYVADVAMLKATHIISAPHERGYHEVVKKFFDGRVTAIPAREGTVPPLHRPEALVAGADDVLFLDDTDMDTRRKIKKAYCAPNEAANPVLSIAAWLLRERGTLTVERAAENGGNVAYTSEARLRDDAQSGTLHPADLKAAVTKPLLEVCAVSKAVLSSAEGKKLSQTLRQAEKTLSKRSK
The experiment in a line: Trypanosoma cruzi tyrosyl tRNA synthetase (TcYRS) _High Tyrosine SOP. Note: in the data most compounds retested in dose-response had high values. The format is functional. The conditions noted are these: 30 µM.

Experiment [8] addresses T4, Tyrosyl-tRNA synthetase, putative (Trypanosoma cruzi (strain CL Brener)). The experiment in a line: Trypanosoma cruzi tyrosyl tRNA synthetase (TcYRS) SOP. It counts as functional. The conditions noted are these: 30 µM.
For experiment [9], the target named is Chromo domain-containing protein 1 (Saccharomyces cerevisiae (strain ATCC 204508 / S288c) (Baker's yeast)) (UniProt P32657). Briefly: ScCHD-1 Enzyme Inhibition Assay. Note: in the data most compounds retested in dose-response had high values. The format is functional. The conditions noted are these: 30 µM.
Sequence of Chromo domain-containing protein 1 (Saccharomyces cerevisiae (strain ATCC 204508 / S288c) (Baker's yeast)) (P32657 whole entry, the tested form may be a part): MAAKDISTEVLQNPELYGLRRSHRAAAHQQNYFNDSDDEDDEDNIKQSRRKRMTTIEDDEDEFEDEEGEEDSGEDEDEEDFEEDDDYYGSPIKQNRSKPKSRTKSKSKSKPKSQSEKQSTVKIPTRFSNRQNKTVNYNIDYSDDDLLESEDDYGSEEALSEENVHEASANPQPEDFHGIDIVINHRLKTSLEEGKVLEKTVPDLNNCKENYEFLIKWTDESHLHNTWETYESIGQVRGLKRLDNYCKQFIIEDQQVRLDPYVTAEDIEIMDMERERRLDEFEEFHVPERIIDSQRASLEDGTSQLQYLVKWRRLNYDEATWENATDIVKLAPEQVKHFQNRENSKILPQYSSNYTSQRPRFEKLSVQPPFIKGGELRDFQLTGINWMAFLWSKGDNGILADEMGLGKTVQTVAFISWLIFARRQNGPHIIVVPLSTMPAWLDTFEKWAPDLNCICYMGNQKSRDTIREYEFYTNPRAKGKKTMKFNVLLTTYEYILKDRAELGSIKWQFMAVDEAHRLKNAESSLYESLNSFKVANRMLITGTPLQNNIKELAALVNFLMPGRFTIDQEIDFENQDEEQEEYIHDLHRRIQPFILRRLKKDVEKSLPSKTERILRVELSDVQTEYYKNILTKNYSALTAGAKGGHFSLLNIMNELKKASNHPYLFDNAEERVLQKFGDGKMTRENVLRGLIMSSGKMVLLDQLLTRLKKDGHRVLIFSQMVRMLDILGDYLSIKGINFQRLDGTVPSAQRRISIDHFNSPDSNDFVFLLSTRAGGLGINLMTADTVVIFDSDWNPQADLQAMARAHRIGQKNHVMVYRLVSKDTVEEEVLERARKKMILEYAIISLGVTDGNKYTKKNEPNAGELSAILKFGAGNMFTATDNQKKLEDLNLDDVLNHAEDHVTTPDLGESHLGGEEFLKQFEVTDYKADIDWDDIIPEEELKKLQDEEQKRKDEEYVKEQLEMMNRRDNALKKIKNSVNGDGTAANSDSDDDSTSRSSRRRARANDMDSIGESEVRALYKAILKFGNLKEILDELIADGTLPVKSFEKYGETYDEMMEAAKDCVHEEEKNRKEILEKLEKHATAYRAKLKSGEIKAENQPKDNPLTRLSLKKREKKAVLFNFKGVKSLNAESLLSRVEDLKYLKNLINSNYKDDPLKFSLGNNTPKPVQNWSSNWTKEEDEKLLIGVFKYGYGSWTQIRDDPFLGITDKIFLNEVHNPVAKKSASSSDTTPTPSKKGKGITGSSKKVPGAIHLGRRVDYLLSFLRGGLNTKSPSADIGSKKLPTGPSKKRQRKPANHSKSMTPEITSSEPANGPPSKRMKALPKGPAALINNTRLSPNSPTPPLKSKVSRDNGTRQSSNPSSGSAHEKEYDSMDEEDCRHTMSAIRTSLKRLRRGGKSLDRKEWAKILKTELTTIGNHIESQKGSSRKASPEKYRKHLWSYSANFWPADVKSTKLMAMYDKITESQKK

Sequence of Protein translocase subunit SecA (Escherichia coli (strain K12)) (P10408 whole entry): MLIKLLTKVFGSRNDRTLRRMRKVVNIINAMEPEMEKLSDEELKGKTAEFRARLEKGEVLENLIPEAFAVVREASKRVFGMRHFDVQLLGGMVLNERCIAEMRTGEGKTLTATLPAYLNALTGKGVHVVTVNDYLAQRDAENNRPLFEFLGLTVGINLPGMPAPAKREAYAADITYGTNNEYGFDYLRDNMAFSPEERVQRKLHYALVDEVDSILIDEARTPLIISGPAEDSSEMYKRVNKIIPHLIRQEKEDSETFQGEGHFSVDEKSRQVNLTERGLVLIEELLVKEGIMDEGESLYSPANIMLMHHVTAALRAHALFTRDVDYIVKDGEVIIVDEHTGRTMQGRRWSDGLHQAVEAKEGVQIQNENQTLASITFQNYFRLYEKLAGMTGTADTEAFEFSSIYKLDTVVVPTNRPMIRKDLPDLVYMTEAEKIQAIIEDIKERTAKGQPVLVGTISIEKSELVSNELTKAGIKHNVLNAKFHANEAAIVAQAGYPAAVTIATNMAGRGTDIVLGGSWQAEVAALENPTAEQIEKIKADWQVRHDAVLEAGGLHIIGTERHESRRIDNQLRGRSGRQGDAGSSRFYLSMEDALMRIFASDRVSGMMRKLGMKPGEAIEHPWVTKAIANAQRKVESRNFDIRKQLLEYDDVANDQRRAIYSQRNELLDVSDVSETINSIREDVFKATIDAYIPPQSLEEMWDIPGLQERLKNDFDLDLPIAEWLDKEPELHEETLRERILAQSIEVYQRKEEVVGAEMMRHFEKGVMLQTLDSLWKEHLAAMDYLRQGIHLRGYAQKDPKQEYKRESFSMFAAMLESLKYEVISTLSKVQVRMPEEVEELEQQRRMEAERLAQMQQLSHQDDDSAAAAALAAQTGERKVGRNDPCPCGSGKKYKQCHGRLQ
Sequence of Sialic acid-binding Ig-like lectin 9 (Homo sapiens) (Q9Y336 whole entry): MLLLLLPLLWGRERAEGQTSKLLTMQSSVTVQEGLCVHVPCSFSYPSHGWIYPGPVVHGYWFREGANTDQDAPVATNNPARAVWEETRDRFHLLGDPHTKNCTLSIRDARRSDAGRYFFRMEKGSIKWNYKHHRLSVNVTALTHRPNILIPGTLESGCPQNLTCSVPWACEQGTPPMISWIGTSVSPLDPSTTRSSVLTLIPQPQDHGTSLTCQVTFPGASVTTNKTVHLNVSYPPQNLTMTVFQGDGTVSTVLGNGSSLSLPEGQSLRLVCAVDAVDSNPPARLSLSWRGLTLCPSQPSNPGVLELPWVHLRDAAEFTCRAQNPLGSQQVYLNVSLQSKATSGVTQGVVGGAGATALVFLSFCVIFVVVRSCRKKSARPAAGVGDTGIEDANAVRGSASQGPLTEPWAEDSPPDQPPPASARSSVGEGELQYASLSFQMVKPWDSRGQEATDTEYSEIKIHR

Take `CC(C)c1nc2c(n1C)CCN(Cc1nc(-c3ccsc3)no1)C2`: the Percent Effect is -1.67% in [1]; -24.3% in experiment [2]; -9.21% in experiment [3]; 0.639% in experiment [4]; 7.71% with Trypanosoma cruzi; -1.29% in experiment [5]. Besides, the Percent Effect in experiment [6] is 10.1%; in the experiment filed under Homo sapiens it was 1.59%; in experiment [7], 9.9%; in experiment [8], 25.6%; in experiment [9], -0.805%.
Consider `COc1cccc(CN(C)C(=O)CN2CC(n3nc(C)cc3C)C2)c1`, for which the Percent Effect in [1] was -0.578%; in [2] it was -73.7%; in experiment [3], 0.521%; in [4], -5.84%; with Trypanosoma cruzi, 1.27%; in [5], 1.18%. Moreover, the Percent Effect was 24.3% in [6]; 23.1% in the experiment filed under Homo sapiens; 26.6% in [7]; 39% in experiment [8]; -4.54% in experiment [9].
Take `COC(=O)c1ccc(N2CCN(C(=O)c3ccncc3)C(C)C2)cc1` (stereo unspecified): the Percent Effect in experiment [1] was -4.64%; in [2], 20.2%; in [3] it was -9.5%; in experiment [4] it was 4.75%; in the experiment on Trypanosoma cruzi it was 4.63%; in experiment [5], -2.66%. Also, the Percent Effect in experiment [6] is 10.1%; in the experiment listed under Homo sapiens it was 20.8%; in [7] it was 8.37%; in experiment [8] it was 24.1%; in experiment [9], -9.65%.
Consider `Cc1nc(C)n(C2CCCN(C(=O)Cc3n[nH]c4ccccc34)C2)n1` (stereo unspecified), for which the Percent Effect in experiment [1] is -5.17%; in experiment [2] it was -2.6%; in experiment [3], 5.72%; in experiment [4], 7.39%; in the experiment with Trypanosoma cruzi it was 1.69%; in experiment [5], -7.47%. The Percent Effect in experiment [6] is 4.56%; in the experiment listed under Homo sapiens, 5.91%; in [7] it was 5.83%; in experiment [8], 14.6%; in experiment [9], -7.79%.
On to `CCn1cc2c(n1)CN(Cc1ccoc1)CC2COCC1CC1` (stereo unspecified), for which the Percent Effect is -5.08% in experiment [1]; -10.8% in [2]; -0.58% in [3]; 2.38% in [4]; 6.64% in the experiment with Trypanosoma cruzi; -1.67% in experiment [5]. For the same molecule, the Percent Effect in experiment [6] is 7.69%; in the experiment filed under Homo sapiens it was -8.7%; in experiment [7], 11.9%; in [8], 8.54%; in experiment [9] it was -4.61%.
Regarding `CN(CC(=O)NCc1ccccn1)CC1CCCN1c1cccnn1` (stereo unspecified), the Percent Effect was -1.59% in experiment [1]; -5.41% in experiment [2]; -4.72% in experiment [3]; -0.887% in experiment [4]; -2.15% in the experiment on Trypanosoma cruzi; -3.75% in experiment [5]. Besides, the Percent Effect in [6] was 27.8%; in the experiment filed under Homo sapiens, 3.47%; in [7], 8.91%; in [8], 1.22%; in [9] it was -0.357%.
As for `Cc1ncc(-c2nc3cc(S(=O)(=O)N4CCCC4)ccc3n2C)cn1`, the Percent Effect was -5.62% in experiment [1]; 5.48% in [2]; 12.1% in experiment [3]; -7.83% in experiment [4]; 0% in the experiment on Trypanosoma cruzi; 6.36% in experiment [5]. In addition, the Percent Effect in [6] is 2.13%; in the experiment filed under Homo sapiens, 14.1%; in experiment [7] it was 6.45%; in [8], 15%; in [9], -1.23%.
With `NC(=O)C1CN(C(=O)Nc2ccccc2N2CCCCCC2)CCO1` (stereo unspecified), the Percent Effect in [1] was -6.93%; in experiment [2] it was -48.6%; in experiment [3] it was -3.8%; in experiment [4], 9.74%; in the experiment on Trypanosoma cruzi it was 6.96%; in [5] it was -3.88%. The Percent Effect is 4.31% in experiment [6]; 11.3% in the experiment filed under Homo sapiens; 1.98% in experiment [7]; 15.8% in [8]; -1.09% in [9].
As to `COCc1nc(C(=O)N2CCCC2c2ccccc2C)cs1` (stereo unspecified), the Percent Effect in experiment [1] was -2.11%; in experiment [2] it was 3.8%; in experiment [3] it was 3.68%; in experiment [4] it was 5.3%; with Trypanosoma cruzi, 0.513%; in experiment [5] it was -4.09%. Further, the Percent Effect was 13.2% in experiment [6]; 16.4% in the experiment listed under Homo sapiens; 9.38% in experiment [7]; 22.8% in [8]; -22.3% in experiment [9].
Consider `CN(CC(=O)N1CCCC1Cn1cccn1)C1CC1` (stereo unspecified), for which the Percent Effect in experiment [1] was -4.84%; in experiment [2], 10.1%; in [3], -1.88%; in experiment [4], 13.2%; in the experiment with Trypanosoma cruzi, 1.04%; in experiment [5], 0%. The Percent Effect in experiment [6] was -0.0819%; in the experiment filed under Homo sapiens, 3.19%; in experiment [7] it was 1.48%; in experiment [8], 8.86%; in experiment [9], -3.87%.
In the case of `Cc1ccc(C(=O)NCCCNS(C)(=O)=O)cc1-n1cccc1`, the Percent Effect in experiment [1] was -3.12%; in experiment [2], 13.2%; in [3], 12.3%; in [4] it was -1.07%; in the experiment with Trypanosoma cruzi it was 3.99%; in experiment [5] it was 9.47%. Also, the Percent Effect in [6] was 15.2%; in the experiment filed under Homo sapiens, 9.99%; in [7], 6.38%; in experiment [8], 10.4%; in [9], -5.78%.
